Screens deposited in PubChem by National Center for Advancing Translational Sciences (NCATS).
The list is not random: actives were taken first. Their share in the collection is about 19%.
Cycloheximide cs – Cycloheximide Counterscreen for Small Molecule Inhibitors of Shiga Toxin. cell reporter, cycloheximide protein synthesis inhibition counterscreen. max response, %. 12% of 300,000 active. AID 2314, 2010; in the data active means max response mostly above about 13%, no sharp cut-off; inactive means mostly below about 14%; further: read at 38.3 µM for the half of the compounds with a filed dose; 0% is about no effect
Pf growth 48h – Primary qHTS for delayed death inhibitors of the malarial parasite plastid, 48 hour incubation | P. falciparum luciferase growth in erythrocytes, 48 h | Potency, µM (titrated, usually from 28.7 µM), inactives show top-dose activity change, negative = inhibition, actives largely listed as inhibitors | 5.9% of 310,000 active | AID 504832, 2011; further: potency means the concentration at half of the fitted maximal effect; on the % scale 0 is the no-effect control and ±100 the full control effect
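Erythrocytes infected with P. falciparum carrying an integrated firefly luciferase reporter (2% hematocrit, 0.1% parasitemia final) were exposed to compounds in RPMI 1640 with 0.5% Albumax at 37 C, 5% CO2. Growth inhibition was scored as reduced luminescence.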
MARV entry inh – qHTS for inhibitors of binding or entry into cells for Marburg Virus | Marburg virus pseudotyped entry inhibition, cell reporter | Potency, µM (doses to about 37.8 µM), for the others: at the highest dose activity change, negative = inhibition, most hits filed as inhibitors | 1.8% of 300,000 active; calls by dose curve; tested in HEK293 cells; further: potency means the concentration at half of the fitted maximal effect; on the % scale 0 is the no-effect control and ±100 the full control effect
LASV entry inh – qHTS for Inhibitors of binding or entry into cells for Lassa Virus | Lassa virus pseudotype entry inhibition, cell reporter | Potency, µM (doses to about 37.9 µM), for inactives: at the highest dose activity change, negative = inhibition, most hits filed as inhibitors | 1.2% of 300,000 active; calls by dose curve; tested in HEK293 cells; further: potency means the concentration at half of the fitted maximal effect; on the % scale 0 is the no-effect control and ±100 the full control effect; nearly all actives have a fitted effect of over 50% in size
Pf growth 96h – Primary qHTS for delayed death inhibitors of the malarial parasite plastid, 96 hour incubation; P. falciparum luciferase reporter growth, 96 h; 6.9% of 320,000 active; Potency, µM (highest dose often 28.7 µM), without a hit: at the highest dose activity change, negative = inhibition, hits mostly inhibitors; further: potency means the concentration at half of the fitted maximal effect; on the % scale 0 is the no-effect control and ±100 the full control effect
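Luminescence readout: decreased luciferase signal marks inhibited growth of reporter-expressing P. falciparum in infected red cells (2% hematocrit, 0.05% parasitemia final), exposed to compound two generations (96 h, 37 C, 5% CO2).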
Shiga inhibitor – A qHTS for Small Molecule Inhibitors of Shiga Toxin; Vero cells, Shiga toxin protein synthesis inhibition reporter; inhibition, % at 38.7 µM; 9.2% of 290,000 active; in the data active means inhibition mostly above about 28%, no sharp cut-off; inactive means mostly below about 43%; further: 0% is about no effect
* hit, by the source's call; ? = inconclusive; nt = no result given; + = active, no number; [ ] = dose if it differs, or a comment. Unless noted, the call rests on the fitted dose curve; in most records, active means well fitted inhibition curve with a large enough effect; inconclusive means small, poorly fitted or top-dose-only effect, or another doubt; inactive means no such curve, though single readings can be large or run the other way.

SMILES | Cycloheximide cs | Pf growth 48h | MARV entry inh | LASV entry inh | Pf growth 96h | Shiga inhibitor
Clc1ccc(-c2cc3ccccc3[nH]2)cc1 | 62* | 167% | ? | ? | 271% | 110*
COc1ccc([N+](=O)[O-])cc1NCc1ccccc1C | -3 | ? | -9% | ? | -3% | 15
CC(C)(C)NCC(O)c1ccc(O)c(CO)c1 (stereo unspecified) | nt | -8% | ? | ? | 26% | nt
COCCNC(=O)CN(C(=O)c1ccc(N2CCCC2)nc1)c1ccccc1 | -1 | 2% | ? | 14%[46.1 µM] | 1% | -5
CCN(CC)CCCN1C(=O)C2C(C(=O)Nc3ccc(C(C)C)cc3)C3C=CC2(O3)C1C(=O)NC1CCCCC1 (stereo unspecified) | -9 | ? | 7%[46.1 µM] | 1%[46.1 µM] | 21% | 27
Cn1c(=NC(=O)CCl)sc2ccccc21 | 28* | ? | ? | ? | 5.2µM* | 46
O=C(CCC1CCCCC1)NCc1cccs1 | 26 | 55% | ? | 0% | nt | 34
COc1cccc(C(=O)NNC(=S)NC2CCCCC2)c1 | 42* | 184% | 7% | ? | ? | 47*
O=C(c1ccccc1F)N1CCCc2ccccc21 | 29* | 21% | nt | nt | ? | 55*
CCCC(=O)NC(c1ccc(OC)c(OC)c1)c1c(O)ccc2ccccc12 (stereo unspecified) | -8 | ? | 0% | 60%[14.3 µM] | ? | -11
CCOc1ccc(NC(=O)c2sc3nc(-c4ccc(OC)cc4)cn3c2C)cc1 | nt | nt | nt | 17%[46.1 µM] | nt | nt
COc1ccccc1C(=O)Nc1nc(-c2ccc(S(=O)(=O)N3CCOCC3)cc2)cs1 | 0 | nt | 7.3µM* | 3.7µM* | ? | 3
CC(=O)NC1=NN(C(C)=O)C2(CCCC2)S1 | 4 | 30% | 7%[46.1 µM] | -7% | ? | -27
CN1CCN(S(=O)(=O)c2ccc(NC(=S)NC(=O)c3ccccc3)cc2)CC1 | 21* | -28% | ? | 3% | nt | 36
CCCC(=O)Nc1cc(-c2nnc(OC)c3ccccc23)ccc1N1CCCCC1 | 0 | 10% | nt | nt | 61% | 10
O=C(NCCc1ccccc1)C1CCCN(S(=O)(=O)c2cccc3nsnc23)C1 (stereo unspecified) | -7 | -17% | -6% | 0% | 1.2µM* | -10
CCOC(=O)CN(C(=O)CNC(=O)c1ccco1)C(C(=O)NC1CCCCC1)c1cccs1 (stereo unspecified) | -1 | ? | 6% | ? | ? | -8
O=C(Nc1ncccn1)c1ccc([N+](=O)[O-])o1 | 52* | 8.3µM* | ? | -3% | 64% | 64*
Cc1ccc(OC[C@H](O)[C@H](C)NC(C)C)c2c1CCC2 | nt | 9.3µM* | 16µM* | nt | ? | nt
O=C(O)C1C2CCC(O2)C1C(=O)Nc1ccc(F)c(Cl)c1 (stereo unspecified) | -3 | 9% | nt | nt | 12µM* | -5
CCS(=O)(=O)CCSc1nc2ccccc2s1 | 4 | 27% | 14% | 4% | nt | 2
COc1ccc(NC(=O)c2cc([N+](=O)[O-])ccc2N2CCN(C)CC2)cc1 | -4 | 34% | -3%[46.1 µM] | -10% | 11% | -3
Cc1ccc(NC(=O)C2CCCCC2C(=O)O)cc1C (stereo unspecified) | -1 | 0% | nt | nt | 1% | -3
CC(C)(C)c1cc(CCC(=O)NCc2cccnc2)cc(C(C)(C)C)c1O | 9 | 17% | -8%[46.1 µM] | 3%[46.1 µM] | -16% | -11
CC(=O)Nc1ccc(S(=O)(=O)NC2=C(N3CCN(C)CC3)C(=O)c3ccccc3C2=O)cc1 | -2 | ? | nt | nt | ? | 4
SMILES | Cycloheximide cs | Pf growth 48h | MARV entry inh | LASV entry inh | Pf growth 96h | Shiga inhibitor
O=C(Cc1cccs1)NCc1cccs1 | 13 | 16% | 17% | 12% | nt | 39
Cc1cccc(OCc2nnc(SCC(=O)N(C)C3CCCCC3)o2)c1 | nt | ? | 6%[46.1 µM] | 13% | -12% | nt
CCc1cc(CNC(=O)CCc2nnc(CCCc3ccccc3)o2)on1 | 58* | -10% | nt | nt | ? | 79*
COc1ccc(CC(=O)Nc2ccc3c(c2)OCO3)cc1S(=O)(=O)N1CCOCC1 | -2 | 14% | 3% | -12% | -9% | -9
CCN1CCN(Cc2ccc(NC(=O)c3cc(NC(=O)C(=O)c4c[nH]c5ccccc45)cc(OC)c3)cc2C(F)(F)F)CC1 | 10 | 0.37µM* | nt | nt | 0.13µM* | 25
COc1cc(OC)c(OC)cc1/C=N/NC(=O)c1ccc(CSc2nc(C)cc(C)n2)cc1 | nt | nt | 3%[46.1 µM] | 6% | nt | nt
C=C(C)C1CC=C(C)/C(=N\NC(=S)Nc2ccc(C)cc2)C1 (stereo unspecified) | 23* | 15µM* | ? | 13µM* | 10µM* | 54*
CC(C)Nc1nnc(SCC(=O)c2c(N)n(Cc3ccccc3)c(=O)n(C)c2=O)s1 | 1 | ? | 5%[46.1 µM] | 2% | 9.3µM* | 17
Cc1ccc(Cn2ccc(NC(=O)c3cc(-c4ccco4)on3)n2)cc1 | 14 | 10µM* | -27% | 26%[14.3 µM] | 19% | 14
O=C(Nc1ccc(Cl)cc1)Nc1ccc(S(=O)(=O)Nc2ncccn2)cc1 | -4 | -28% | nt | nt | 32% | -7
CCN1C(=O)/C(=C\N2CCCc3ccccc32)SC1=S | -3 | -6% | 0% | 14% | nt | 41
CCN1CCN(C2=C(NS(=O)(=O)c3ccc(NC(C)=O)cc3)C(=O)c3ccccc3C2=O)CC1 | 22 | ? | nt | nt | 10µM* | -2
c1ccc2c(c1)Nc1ccncc1S2 | 16 | 15µM* | 20% | 6% | ? | -2
CCn1cc(CN2CCCC(C(=O)Nc3ccc(-c4nc5ccccc5[nH]4)cc3)C2)c(C)n1 (stereo unspecified) | 26* | 2.1µM* | ? | -9%[46.1 µM] | 26% | 34
CCOC(=O)c1sc(NNC(=O)c2ccc(C)cc2)nc1C | 12 | ? | -12%[46.1 µM] | -27% | -8% | 23
O=C(Nc1cccc(Cl)c1)c1cnccn1 | 16* | 39% | 7% | 8% | 69% | nt
O=c1c2cc(Cl)cc(Cl)c2nc2n1CCC2 | 1 | 2% | 15%[46.1 µM] | nt | 9% | -15
c1ccc2c(c1)ccc1nnc(SCc3ccc4c(c3)OCCO4)n12 | 42* | nt | 4% | nt | -27% | 42*
CC1=NN(C(N)=S)C(=O)C1N=Nc1ccccc1 (stereo unspecified) | 5 | ? | nt | nt | 12% | 24
Cc1cc(=O)[nH]c(NN=Cc2cc(Br)ccc2O)n1 | nt | nt | 2µM* | 10µM* | nt | nt
CC(C(=O)O)n1cc(Cl)cn1 (stereo unspecified) | -5 | 6% | 17%[46.1 µM] | -1%[46.1 µM] | 41% | -5
COc1ccc(CN2CCNC(=O)C2CC(=O)NCCc2cnccn2)cc1C (stereo unspecified) | -1 | 0% | 1% | -1% | 15µM* | -11
CC(=O)c1c(C)[nH]c(C(=O)N(CCc2ccccc2)Cc2ccccc2)c1C | 11 | -36% | ? | ? | 24% | 27
Cn1c(CSc2nc3ccccc3s2)n[nH]c1=S | 15* | 46% | 18% | 1% | -3% | 18
